# Data published in ChEMBL document CHEMBL4513216, “Probing the Open Global Health Chemical Diversity Library for Multistage-Active Starting Points for Next-Generation Antimalarials” (ACS Infect Dis, 2020).
# Out of some 69,000 compounds screened, about 8,600 (12%) showed an effect of 50% or more. The list comes from a sample in which strong results are over-represented; it also holds similar structures and randomly drawn compounds.
# Test system: Plasmodium berghei
# Assay: Screen against P. berghei liver stage (PbLuc), transformed with Luciferase, at 10uM
# Assay type: functional, HepG2
# Details: tested at 10 uM
row,SMILES,INHIBITION [%]
1,O=C(CN1CCc2cncnc2C1)NC(c1ccccc1)C1CC1 (configuration not stated),24.4
2,O=C1CC[C@@H](CN(Cc2ccncc2)Cc2nc(CC3CC3)no2)N1,36.6
3,CC(C)N1CCOCC2(CCCN(C(=O)c3cn(C)cn3)C2)C1 (configuration not stated),-27.9
4,COC(=O)CN(C)C1CCc2ccccc21 (configuration not stated),20.1
5,CCN(C)C(=O)Nc1cc(F)c(OC)cc1F,14.9
6,O=C(NCCn1nc(-n2cncn2)ccc1=O)c1ccc(F)cc1F,7.77
7,OCCNC1CCc2cc3c(cc21)OCCO3 (configuration not stated),55.1
8,Cn1ccnc1Sc1ccc(S(N)(=O)=O)cn1,7.92
9,O=C(c1cccs1)N1CCOCC2(C1)CN(c1cccnc1)C(=O)CO2 (configuration not stated),0.618
10,O=C1CCCN1Cc1ncn2c1CN(Cc1cccs1)CCC2,21.8
11,COc1ccccc1CNC(=O)C(C)N1CC(n2nc(C)cc2C)C1 (configuration not stated),6.27
12,Cc1ccccc1C(=O)NCc1ccnc(N(C)C)c1,24
13,CC(C)=CCN1C[C@@H]2CC[C@H]1CN(C(=O)c1ccc3c(c1)OCO3)C2,33
14,COCCNc1ncc(-c2cc(C)no2)c(-c2ccco2)n1,47.4
15,CC(C)n1c2ccccc2c2c1cc(C(=O)N(C)C)n2C(=O)N(C)C,47.5
16,O=C(C1SCCc2sccc21)N1CCCCC1 (configuration not stated),62
17,Cc1nnsc1CN1C[C@@H]2CC[C@H]1CN(Cc1ccc(F)cc1)C2,29.1
18,Cn1ccnc1CN1CCC2(CC1)COCCN(S(C)(=O)=O)C2,36.5
19,CCC[C@@H]1CN(C(=O)c2cc3ccccc3s2)C[C@H]1NS(C)(=O)=O,20.1
20,O=S(=O)(C1CC1)N1CCC2(CN(c3ncccn3)C2)C1,54.8
21,Cc1cc(C)cc(OCC(=O)N2CCCC2)c1,-55.3
22,COc1cc(C(=O)Nc2nc(C)no2)ccc1C,63.6
23,COCc1nc2cc(NCc3ccc(C)o3)ccc2o1,11.8
24,CN(C)C(=O)Cn1c2c(ccc1=O)CC(NCc1cccnc1)CC2 (configuration not stated),57.1
25,COc1ccc(C(=O)N2CCCC(n3cc(C)cn3)C2)c(F)c1 (configuration not stated),2.97
26,CCOc1ccc(N(C)S(=O)(=O)c2c[nH]c(C(C)C)n2)cc1,10.3

row,SMILES,INHIBITION [%]
1,O=c1[nH]c2ncccc2n1C1CCCCC1,1.41
2,COc1ccc2c(c1)C(C(=O)N(C)CCn1ccnc1C)CC(=O)N2 (configuration not stated),13.7
3,CCSc1ccc(C(=O)N2CCC3(CCC(=O)N(C)C3)CC2)s1,20.3
4,Cc1cc(C(F)(F)F)nc(CNc2nc(C)nc3c2cnn3C)n1,19.4
5,CCOc1ccccc1-n1c(CNC)n[nH]c1=O,-63.8
6,O=C(c1cscn1)N1C[C@H](OCc2cccnc2)[C@H]2COC[C@H]21,3.58
7,Cc1cc(NC(=O)c2ccc(CN3CC[C@H](O)C3)cc2)ccc1F,90.3
8,COC1CCCOC12CCN(C(=O)c1ccc3[nH]nnc3c1)CC2 (configuration not stated),-29.9
9,Cc1noc(C)c1CN1C[C@H](OCC2CCN(C)CC2)[C@H]2COC[C@H]21,-12.2
10,Cc1cnn(CC2CCCN2CCc2nc3ccccc3c(=O)[nH]2)c1 (configuration not stated),61.3
11,CS(=O)(=O)N1CCCC1Cn1cccn1 (configuration not stated),20.8
12,CC(=O)N1CCC2(CC1)CCN(C(=O)c1cccc(C(F)(F)F)c1)C2,55.5
13,Cc1cc(NC(=O)CN2CCC(N3CCNC3=O)CC2)on1,-71.2
14,Cc1cn2c(=O)c(-c3ccnc(N(C)C4CCCCC4)n3)cnc2s1,90.1
15,O=C(NCCCn1cccn1)N1CCCC1c1cccs1 (configuration not stated),25.2
16,CS(=O)(=O)N[C@@H]1CCN(Cc2cccnc2)[C@H]1Cc1ccccc1,52
17,CCCc1nc(C(C)(C)NC(=O)C2CC(=O)N(CCOC)C2)no1 (configuration not stated),-3.2
18,CC(=O)Nc1nc(C(=O)N2CCCC2c2ccc(Br)cc2)cs1 (configuration not stated),26.4
19,CC(C)N(C)C(=O)C1=NOC2(CCN(C(=O)c3ccc(Cl)cc3)C2)C1 (configuration not stated),-6.53
20,Cc1noc2nc(C3CCCN(Cc4cccnc4)C3)cc(C(F)F)c12 (configuration not stated),41.2
21,CC(=O)OC1CN(c2nc3c(C)cccc3s2)C1,-45.6
22,COc1cc(C2SCC(=O)Nc3n[nH]cc32)cc(OC)c1O (configuration not stated),60.7
23,COC1CCN(C(=O)CC2CCCC2)CC(=O)N(C)c2ccccc21 (configuration not stated),3.31
24,COc1cccc(COc2nc(C(C)C)no2)c1,17.4
25,Cc1csc(NC(=O)c2cnc(C3CCNCC3)cn2)n1,24.4
26,CN(Cc1nnc(C2CC2)o1)Cc1ccccc1N1CCOCC1,20.19

row,SMILES,INHIBITION [%]
1,NC(=O)c1cc2c(nc1N1C[C@H]3OC(=O)N(C4CCCC4)[C@H]3C1)CCC2,5.05
2,O=C(Nc1ccccc1)C1CN(CC2CC2)CC12CCOCC2 (configuration not stated),4.2
3,COc1cccc(CNC(=O)CC2CSc3nc(C)c(C)c(=O)n32)c1 (configuration not stated),27
4,CC1CCN(CCNC(=O)C(C)n2cncn2)CC1 (configuration not stated),22.3
5,CN1C(=O)c2cccc(NC(=O)c3ccc4c(c3)OCCO4)c2C1=O,8.46
6,O=C(Cn1cnc2cc3c(cc21)OCCCO3)NC1CCCCC1,13.7
7,Cc1cc(CN2CCN(C(c3ccccc3)c3ccccc3)CC2)no1,85.4
8,CCNc1nc2cn(-c3ccc(CC)cc3)c(=O)c-2c[nH]1,-14.245
9,Cc1nn(C)cc1-c1cc(C(=O)N2CCc3ncc(Cl)cc3C2)no1,38.65
10,COc1ccccc1C1CNCCN1C(C)=O (configuration not stated),9.98
11,Cn1ccnc1CNC(=O)Nc1ccc(OC2CCC2)c(F)c1,18
12,COc1cc(CNCc2ccc(-n3nc(C)cc3C)nc2)cc(OC)c1,-10.193
13,CCC1(CC)C(=O)NC(=O)N=C1Nc1ccc(C)cc1,27.5
14,c1cnc2c(c1)cc([C@H]1CCCO1)n2CCN1CCCC1,17.1
15,Cn1ccnc1C(=O)N1CCOC(Cc2ccc(Cl)cc2)C1 (configuration not stated),47.2
16,CCC[C@@H]1CN(S(=O)(=O)c2ccc(C)c(F)c2)C[C@H]1N(C)C,37.8
17,O=C1CCCCN1CCC(=O)N1CCCCC1c1ccc(F)cc1 (configuration not stated),53.6
18,Cc1noc(COCC(=O)Nc2cc(C)c(Br)cn2)n1,-21.8
19,Cc1noc(C)c1CN1CC[C@@H](OCC2CC2)[C@@H](Cc2ccccc2)C1,73.4
20,CCC[C@H]1CN(C(=O)c2cc(-c3cccs3)n(C)n2)C[C@@H]1N,29.7
21,Cc1noc([C@H]2C[C@@H]3CCN(C(=O)C4CCOCC4)C[C@H]3O2)n1,41.5
22,Cc1c(C2CC(=O)Nc3c2cnn3C(C)(C)C)cnn1C (configuration not stated),-56.7
23,O=C1CNc2ncnc(Nc3cnn(Cc4cccc(F)c4)c3)c2N1,-6.47
24,COc1cc(C(=O)NCC2(N(C)C)CCN(C)CC2)c2ccccc2n1,68.4
25,CN(Cc1nnc(C2CC2)n1C)C1CCN(Cc2ccccc2F)C1 (configuration not stated),-3.19
26,CCN(CCO)C[C@@H]1CN(c2nc(C)cc(C)n2)C[C@@H]1CO,54.6

row,SMILES,INHIBITION [%]
1,CN(C)S(=O)(=O)N1CC[C@]2(C[C@H](Oc3ncccc3F)CO2)C1,34.1
2,CC(C)CC(=O)N1CC[C@H]2N(C)CC[C@@]2(C(=O)Nc2cccnc2)CC1,26.7
3,CCc1ccc(CN2CCC(c3ccccc3C(=O)O)C2)nc1 (configuration not stated),-8.66
4,CCC(Nc1nc(C)nc2onc(C)c12)c1cccs1 (configuration not stated),79.9
5,CCO[C@H]1CC[C@H]2[C@H]1OCCN2CCOCc1ccccc1,4.98
6,COC(=O)CN(C)Cc1cc(Br)cs1,53.2
7,CCCn1ncc(-c2ccnc(NC3CCCc4ccccc43)n2)c1C (configuration not stated),77.2
8,O=C(c1ccnn1-c1ccc2ccccn12)N1CCOCC1,13.1
9,COc1ccc(CN(Cc2c[nH]cn2)CC2CCCO2)c(OC)c1 (configuration not stated),25.6
10,O=C(C1CCC1)N1CCC2(CC1)CNCCO2,-12.4
11,Cc1cc(C)nc(Nc2cccc(C3CCCN(C(C)C)C3)n2)n1 (configuration not stated),-21.4
12,Cc1n[nH]c(C)c1NC(=O)CN1CCN(c2nccs2)C(C)C1 (configuration not stated),14.4
13,CN1CC(=O)N(c2cccnc2)Cc2c(NC3CC3)ncnc21,41.6
14,CCCN1CCCC(O)(c2nc(C)c(COc3ccccc3)s2)CC1 (configuration not stated),27.6
15,CN(C)CCCNc1ncnc2cccc(F)c12,41.8
16,Cc1cnc(C)c(N2CCC(C(=O)O)(n3ccc(C(C)(C)C)n3)CC2)n1,3.84
17,Cc1nc2ccccc2nc1NCc1nnc2n1CCC2,52.9
18,Cc1c[nH]c(CN2CCCCC2CCn2cccn2)c(C)c1=O (configuration not stated),51.8
19,CN1CCOC(CN(C(=O)COc2ccccc2)c2nccs2)C1 (configuration not stated),-2.53
20,CCNc1cc2c(nn1)CCN(C(=O)c1cccc(CSC)c1)C2,37.3
21,CCC(C)(NCC(=O)Nc1ccccc1)c1nc(C)cs1 (configuration not stated),9.3
22,CN(C)[C@@H]1CN(Cc2ccoc2)C[C@@H]2CCCO[C@@H]21,25.6
23,c1ccc(Oc2ccc(OC34CCCN(CC3)C4)cc2)cc1 (configuration not stated),57.6
24,Cc1cc(C)n(CCCNC(=O)C2CCCO2)n1 (configuration not stated),6.09
